B1: ENSMUSG00000090935.122|Synj2bp|46:51;222:232 (ssRNA)
RNA: GGGAGUUCUACAGUCCGACGAUCGCUUCGAUAUCCGCAUGCUAUUCGUGAGAUACCGAAAGCAGCUUUGAAAUGCUUGCUGUCUUCCACACACACCAAUGAACUCUCUCUCUCACUCACCAUCUCUGACAUCCUCCCAUAUUCUUUCUCCUCCACAUAGCCAAUACAAGAUUUAAAGUGACUGCUUAUCACCCAAAACCCUGCUAUUCAAAAUCUCCUAUUCUAAUGGAAGAGUACAGGGGUUAUUUGAAGAAAAGCUGUGGUGCACACACACACGGGGAAGCCUUGCUUAGAAUGAAUGAGACUCUUGCGGUCGCACUAGUGUGGAAUUCUCGGGUGUCAAGG
B2: ENSMUSG00000058297.93|Spock2 (ssRNA)
RNA: GGGAGUUCUACAGUCCGACGAUCGCUUCGAUAUCCGCAUGCUAAGGGAGGGCAGGCAGCUGAAAGCUGAGCGUCCUCCCCAAAUUGGGCUGAUUUGAUAUGAAAGCCCCACCACGGUCUUGUGGUGAUGAGGCAGGACCUGUACACACAGCAAGGCUUACUAUCCGUCUCCUGACAUCCGAAGAGCUCGUCGCAGGUGUGUCUAAUGGCCCUUGGGCUGCACGUGGUUAAGCAUAGCUGUCUCUGUGGCCCAACACAAAGAGGUAAACUUACUUAAAACACAGGGGUUUUGUUGCUGUUUGUUCUCUUGCGGUCGCACUAGUGUGGAAUUCUCGGGUGUCAAGG
B3: ENSMUSG00000004113.177|Cacna1b|55:59;63:67;78:82;232:236 (ssRNA)
RNA: GGGAGUUCUACAGUCCGACGAUCGCUUCGAUAUCCGCAUGCUAGUAACUUUAAAAAAAAAGUCAACAUGUAGGAAGGUCUCCAUUUUGCAUUGUUUCACACACUUCAUACCAAUGUUCCUCAUACUUUCUACCCUGCCUGGGAUGUCCCCAAUGACCCUGGCUCCUCUGCUCAACCAAGUGCCUGAUCUCUGGCUCUGAGCAUCGUGGAUGAGGUACGGCCUCAGGAAGCAUCGGGUGGAUUGGGUGGGAGCUGCUCAGAGCAGCACGGGGGCUACACACUUAGGGACAUUGACAGUGUCCAUCUCUUGCGGUCGCACUAGUGUGGAAUUCUCGGGUGUCAAGG
B4: ENSMUSG00000042529.443|Kcnj12 (ssRNA)
RNA: GGGAGUUCUACAGUCCGACGAUCGCUUCGAUAUCCGCAUGCUAGAUGAAGCAGCUGCCCUGAGCCCAUCUGGUGCUGUGCACCUGGUCCUUGUCCAGCCGAGGGCCUGGGGGCAGAAGAACACACCAUAGGGAGGCCCUUGUAUGGGUGUCUGCCCUAUGUGAGGUCAUAGAAUGUUAAAUCUAUUUUAAACGGUGAAACUGGAGAAUUUUCAUGUUAUUUUCAAUAAUAGUGGUAUCUAAAGAUGUAGGCAACAAGACUAGACCACAUUAAAUGCAUUUUGAUCUCUUUGAAUGCUACUGUGCUCUUGCGGUCGCACUAGUGUGGAAUUCUCGGGUGUCAAGG
B5: ENSMUSG00000022095.41|Fam160b2|101:105 (ssRNA)
RNA: GGGAGUUCUACAGUCCGACGAUCGCUUCGAUAUCCGCAUGCUAUGAGGUUUCAAGGAGGUGCUGGCUCCUAAGGCAGUGGUAUUCUUGGAGCCUUUUAGAGGAGCUAGAGGAUGGCCAGUGAGCGCCUAGAUGCUGCCCUGCAACACAUGCGUGACUAUCUCUGCUAUAUUGUGACCAGGGCCACAACAUGAGACAACUCCAGGGGCCAGGGAGAUGAACUGCUGUCUUUGAGGCUGGCUAAAAAAACAAUCCAGUCCAGAGAGAUGGGGAGGGGGGGAGCAAGAACCCUGUCUGUUACAUUACUCUUGCGGUCGCACUAGUGUGGAAUUCUCGGGUGUCAAGG
B6: ENSMUSG00000031028.396|Tub|202:206 (ssRNA)
RNA: GGGAGUUCUACAGUCCGACGAUCGCUUCGAUAUCCGCAUGCUAUUGACCACUGGCGCUGUGAACACAGGCUAAUGGACUUCAGAUACCAGGGCCCCGGGAUCACCUGGGUUAGCCUCUCCCACAGGAAGAUCCCUUACCCCUCAUCCCCUCUUCUUUUUGGUCCUUGGCUGGGUAGCAAAUUGGUGAGAAGAGCAGCCUAGUCUGUAAGAGUGCAGGGCAGCUGGAACCUUAGGCAGCUCCUCUCAUACCUACCGGCUCCACACCCUAACACUCUCCACCCUCUGCUCCAAACCAGUUCUUCUCUCUUGCGGUCGCACUAGUGUGGAAUUCUCGGGUGUCAAGG
B7: ENSMUSG00000028439.136|Fam219a (ssRNA)
RNA: GGGAGUUCUACAGUCCGACGAUCGCUUCGAUAUCCGCAUGCUAAACCAGUGCAUCUGUCUCUCUGCCUCAUCCCCACACCGCCCUGCCACCCCCAGUCUUCUGUCUAUUGGUUCCAGGCUGGAAGCAAGAGAUAAGGCUGGCCUCCUGUGCCCCAUUGCCAUUUCACCCUAGCUCAAAGUCCAGGAGCCAGGCUUCCAGAAAGGCUCUUCAAGAGCAAGCUUAAGGAAAUACAGUGAGCCAAGUGGCUGUAUGAUAUGGUAUGGUAUGGUAUGGUAUGGUAUGGUAUGGUAUGCACAUGUGUGCUCUUGCGGUCGCACUAGUGUGGAAUUCUCGGGUGUCAAGG
B8: ENSMUSG00000028439.150|Fam219a (ssRNA)
RNA: GGGAGUUCUACAGUCCGACGAUCGCUUCGAUAUCCGCAUGCUAAGAGAUAAGGCUGGCCUCCUGUGCCCCAUUGCCAUUUCACCCUAGCUCAAAGUCCAGGAGCCAGGCUUCCAGAAAGGCUCUUCAAGAGCAAGCUUAAGGAAAUACAGUGAGCCAAGUGGCUGUAUGAUAUGGUAUGGUAUGGUAUGGUAUGGUAUGGUAUGGUAUGCACAUGUGUGUGCAUGUGUGUGUGCCUGUGUGUGUGCGUGUGCGUGUGUGUAUGUGUGUGCGUGUGUGUGUGUGUGUGUUGUACCCGAGUGUGUCUCUUGCGGUCGCACUAGUGUGGAAUUCUCGGGUGUCAAGG
B9: ENSMUSG00000028439.148|Fam219a|134:138;144:178;183:190;193:202;205:214;216:220;222:238;240:257 (ssRNA)
RNA: GGGAGUUCUACAGUCCGACGAUCGCUUCGAUAUCCGCAUGCUAAGGCUGGAAGCAAGAGAUAAGGCUGGCCUCCUGUGCCCCAUUGCCAUUUCACCCUAGCUCAAAGUCCAGGAGCCAGGCUUCCAGAAAGGCUCUUCAAGAGCAAGCUUAAGGAAAUACAGUGAGCCAAGUGGCUCAUACAUAUGCAUACCAUACCAUACCAUACCAUACCAUACCAUACCACAACACACACCAACACACACACCCACACACACACCCACACCCACACACAUACACACACCCACACACACACACACACAUGUCUCUUGCGGUCGCACUAGUGUGGAAUUCUCGGGUGUCAAGG
B10: ENSMUSG00000028439.151|Fam219a (ssRNA)
RNA: GGGAGUUCUACAGUCCGACGAUCGCUUCGAUAUCCGCAUGCUAAAGGCUGGCCUCCUGUGCCCCAUUGCCAUUUCACCCUAGCUCAAAGUCCAGGAGCCAGGCUUCCAGAAAGGCUCUUCAAGAGCAAGCUUAAGGAAAUACAGUGAGCCAAGUGGCUGUAUGAUAUGGUAUGGUAUGGUAUGGUAUGGUAUGGUAUGGUAUGCACAUGUGUGUGCAUGUGUGUGUGCCUGUGUGUGUGCGUGUGCGUGUGUGUAUGUGUGUGCGUGUGUGUGUGUGUGUGUUGUACCCGAGUGUGUGUUGAGCUCUUGCGGUCGCACUAGUGUGGAAUUCUCGGGUGUCAAGG
B11: ENSMUSG00000028439.149|Fam219a (ssRNA)
RNA: GGGAGUUCUACAGUCCGACGAUCGCUUCGAUAUCCGCAUGCUAGAAGCAAGAGAUAAGGCUGGCCUCCUGUGCCCCAUUGCCAUUUCACCCUAGCUCAAAGUCCAGGAGCCAGGCUUCCAGAAAGGCUCUUCAAGAGCAAGCUUAAGGAAAUACAGUGAGCCAAGUGGCUGUAUGAUAUGGUAUGGUAUGGUAUGGUAUGGUAUGGUAUGGUAUGCACAUGUGUGUGCAUGUGUGUGUGCCUGUGUGUGUGCGUGUGCGUGUGUGUAUGUGUGUGCGUGUGUGUGUGUGUGUGUUGUACCCGACUCUUGCGGUCGCACUAGUGUGGAAUUCUCGGGUGUCAAGG
B12: ENSMUSG00000028439.152|Fam219a (ssRNA)
RNA: GGGAGUUCUACAGUCCGACGAUCGCUUCGAUAUCCGCAUGCUAGGCCUCCUGUGCCCCAUUGCCAUUUCACCCUAGCUCAAAGUCCAGGAGCCAGGCUUCCAGAAAGGCUCUUCAAGAGCAAGCUUAAGGAAAUACAGUGAGCCAAGUGGCUGUAUGAUAUGGUAUGGUAUGGUAUGGUAUGGUAUGGUAUGGUAUGCACAUGUGUGUGCAUGUGUGUGUGCCUGUGUGUGUGCGUGUGCGUGUGUGUAUGUGUGUGCGUGUGUGUGUGUGUGUGUUGUACCCGAGUGUGUGUUGAGCCUAUCCUCUUGCGGUCGCACUAGUGUGGAAUUCUCGGGUGUCAAGG

The full ranking holds about 9,900 sequences; the median of “r (bound/input frequency ratio)” is about 0.7, and the highest 2% start at about 6.5. The sample holds the highest values, similar sequences and a random draw of the others, so the mix is not that of the screen.

Sequence of TDP-43 (Q13148 whole entry): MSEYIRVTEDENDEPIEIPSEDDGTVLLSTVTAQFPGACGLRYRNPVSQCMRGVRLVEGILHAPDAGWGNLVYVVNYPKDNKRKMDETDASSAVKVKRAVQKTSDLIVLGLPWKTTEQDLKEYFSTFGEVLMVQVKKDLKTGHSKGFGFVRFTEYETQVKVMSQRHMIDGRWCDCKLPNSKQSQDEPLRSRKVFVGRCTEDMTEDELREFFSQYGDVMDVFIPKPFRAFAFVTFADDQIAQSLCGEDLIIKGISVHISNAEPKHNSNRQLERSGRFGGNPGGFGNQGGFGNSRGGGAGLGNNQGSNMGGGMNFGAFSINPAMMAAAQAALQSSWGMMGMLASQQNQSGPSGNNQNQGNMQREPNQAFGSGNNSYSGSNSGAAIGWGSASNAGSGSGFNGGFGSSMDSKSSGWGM

This assay addresses TDP-43 (Homo sapiens, UniProt Q13148 1-414). Put plainly: RNA Bind-n-Seq with designed 260-mer pool; 25 mM Tris-HCl, 150 mM KCl, 3 mM MgCl2, BSA (printed 500 mg/mL), 20 units/mL SUPERase IN; pH not stated; 500 nM RNA pool, 1 h, 4 C; TDP-43 5, 50, 500 nM; high values mean tight binding. As to conditions: protein: recombinant; tags: SBP (GST cleaved off with PreScission; pGEX-GST-SBP). A digest of the protocol: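 Binding (R) is the ratio of each oligo's mapped-read-normalized abundance in the bound fraction to its abundance in the input. To obtain it, SBP-tagged recombinant TDP-43 (5, 50 or 500 nM) on streptavidin beads was incubated with 500 nM of an in vitro-transcribed 260-nt 3′ UTR oligo pool for 1 h at 4 °C in 25 mM Tris-HCl, 150 mM KCl, 3 mM MgCl2, BSA and SUPERase IN. The RNA retained after washing was released with biotin, then reverse transcribed, amplified by PCR and sequenced.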
For B1, the binding signal is 2.71 R (bound/input frequency ratio). For B2, the binding signal is 0.528 R (bound/input frequency ratio). With B3, the binding signal was 0.533 R (bound/input frequency ratio). Then B4, with 1.32 R (bound/input frequency ratio).

For the molecule B5, the binding signal is 1 R (bound/input frequency ratio). The result for B6 reads 1.04 R (bound/input frequency ratio); that for B7, 1.84 R (bound/input frequency ratio); that for B8, 7.17 R (bound/input frequency ratio). Take B9: the binding signal was 4.64 R (bound/input frequency ratio). The result for B10 reads 6.07 R (bound/input frequency ratio); that for B11, 6.67 R (bound/input frequency ratio); that for B12, 7.8 R (bound/input frequency ratio).

For the origin of these results see article PMC12864922, “TDP-43 directly inhibits mRNA accumulation in neurites through modulation of mRNA stability”.
